Potency and affinity values are given separately. Active and inactive are the calls of the source.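 How the source made its calls: active means a dose-response curve fit returns a half-maximal inhibitory concentration, extrapolated values included; inactive means the fit returns no such concentration.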
The compounds below were run against HMG-CoA reductase [Enterococcus faecalis] (UniProt Q9FD70) (assay: class II HMG-CoA reductase inhibition potency – biochemical, Enterococcus faecalis, confirmation (AID 1233)). Conditions: purified E. faecalis HMGR, NADPH absorbance 340 nm kinetics; series mostly up to 100 µM.

outcome, inactive:
Cc1ccc(S(=O)(=O)ON2C(=O)c3ccccc3C2=O)c(C)c1
Cn1c(SCC(=O)N2CCCC2)nnc1-c1ccc(S(=O)(=O)N2CCCC2)cc1
Cc1nc([N+](=O)[O-])c(Br)n1CC(=O)c1cccc([N+](=O)[O-])c1
Cc1cnc(NC(=O)c2cc3ccccc3o2)s1
CC1=C(C)C(=O)C(N2CCOCC2)=CC1=O
c1ccc(-c2nnc(SCc3nnc(-c4cccs4)o3)o2)cc1
Cc1ccc(N2CCN(C(=O)c3ccccc3NC(=O)/C=C\C(=O)O)CC2)cc1
Cc1ccccc1-n1nc(C)c2cc(C(=O)N3CCN(S(=O)(=O)c4ccc(F)cc4)CC3)sc21
CCCCCC(=O)Nc1ccc(Cc2ccncc2)cc1
O=C(Nc1ccccc1)Nc1ccc2ocnc2c1
CCOC(=O)C(=O)Nc1ccc([N+](=O)[O-])cc1OC
CC(C)(C)C(=O)N1CCC[C@H]1C(O)(c1ccccc1)c1ccccc1
COC(=O)C1=C(CSc2nc3c(cc2C#N)CN(C)CC3)OC(N)=C(C#N)C1c1ccc(F)cc1 (stereo not drawn)
CCOC(=O)C1(O)CC(C)=NN1C(=O)c1cccc(Br)c1 (stereo not drawn)
CCCCn1c(=O)c2ccccc2c2ccccc2c1=O
O=C(/C(=C/c1ccc(Cl)cc1)c1nc2ccccc2[nH]1)c1ccccc1
COc1ccc2ccc(=O)oc2c1
O=C(COC(=O)C1CCC(=O)N1)Nc1ccc(Br)cc1 (stereo not drawn)
CS(=O)(=O)N1CCc2cc(S(=O)(=O)N3CCCCC3)ccc21
Cc1ccc(S(=O)(=O)CCC(=O)NCCN2C(=O)S/C(=C\c3ccccc3)C2=O)cc1
CC1(C)CC(CCC(=O)Nc2ccccc2Cl)C(=O)O1 (stereo not drawn)
O=C(COC(=O)c1ccc[nH]c1=O)NC1CCCCCC1
CCOc1ccc(-c2[nH]ncc2Oc2ccccc2OCC)c(O)c1
CSc1ccccc1C(=O)NCc1ccccc1
FC(F)(F)c1cnc(Oc2ccc(-c3nnco3)cc2)c(Cl)c1
C#CCn1c(-c2cccs2)nc2ccccc21
Cc1cccc(NC(=O)CSc2ccc(-c3ccc4c(c3)OCO4)nn2)c1C
N#Cc1nc(COc2ccc(-c3ccccc3)cc2)oc1NCCCN1CCOCC1
Cc1ccccc1Nc1nnc(SCc2nc3ccccc3c(=O)[nH]2)s1
COc1ccc(C(=O)Nc2ccc(NC(=O)c3cnccn3)cn2)cc1
Clc1cccc(CN2CCC(Cc3ccccc3)CC2)c1
CN(C)C(=O)CSc1n[nH]c(=O)[nH]c1=O
Cc1c(CN2CCc3c([nH]c4ccccc34)C2C2CCCCC2)cnn1C (stereo not drawn)
O=[N+]([O-])c1ccc(Cl)c(-c2ccc(/C=N/c3c(-c4ccco4)nc4ccccn34)o2)c1
CCS(=O)(=O)CCn1c([N+](=O)[O-])cnc1C
CCOc1ccccc1C(=O)NC1CCN(Cc2nnnn2C2CCCC2)CC1
COc1ccccc1C(=O)NCC(=O)NC1CCCc2ccccc21 (stereo not drawn)
COc1cc(S(=O)(=O)Nc2ccccc2C)ccc1NC(=O)c1ccncc1
